Screening results: PubChem BioAssay, Sanford-Burnham Center for Chemical Genomics
Rows were chosen to be rich in hits. Some 2.7% of all compounds tested hit in one or more screens of this group.
TAG inh: triacylglycerol accumulation inhibition; AID 651582; hit rate 0.66% among 230,000; inhibition, % at 12.5 µM; H9c2 cells, Nile Red lipid (TAG) fluorescence; cells loaded with 200 µM oleic acid;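 active means pattern-corrected inhibition of lipid staining of at least 50% with the nuclear-stain viability signal not falling by more than 50%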
aDG glyco up: increases alpha dystroglycan glycosylation; activation, % at 10 µM; hit rate 0.22% among 360,000; Pro5-aDG cells, alpha-DG glycosylation AlphaScreen (IIH6); 0% Pro5, 100% B10-LARGE cell signal;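 active means activation of at least 8% versus controls, or a plate z-score of at least 8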;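 further: Pro5 are CHO cells carrying HIG-tagged alpha-DG that lacks glycosylation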
NadD block: blocks S. aureus nicotinate mononucleotide adenylyltransferase. purified NadD enzyme, colorimetric absorbance read-out. inhibition, % at 20 µM. hit rate 0.78% among 360,000. AID 602399; in the data active means inhibition above about 26%
MPTP inh: blocks calcium-induced mitochondrial swelling; isolated mouse mitochondria, Ca2+ swelling absorbance, 30 min; hit rate 1.4% among 360,000; inhibition, % at 10 µM;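 active means inhibition of 50% or more, scaled per plate between neutral and stimulator controls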
MPTP counter: membrane potential counter-screen of mitochondrial pore inhibitors; shares compounds with MPTP inh; isolated mitochondria, Rhodamine 123 fluorescence; inhibition, % at 10 µM; hit rate 78% among 5,000; in the data active means inhibition above about 22%
MPTP abs DR: MPTP inhibition, dose response swelling confirmation; shares compounds with MPTP inh; isolated mitochondria swelling, absorbance; IC50, µM; hit rate 58% among 780; AID 651561; in the data active means IC50 below about 20 µM
MPTP counter DR: MPTP inhibitor counter-screen activity, dose response. isolated mitochondria counterscreen, fluorescence read-out. IC50, µM. shares compounds with MPTP inh. AID 651564. hit rate 49% among 780; in the data active means IC50 below about 80 µM
Numbers stand for hits; - = inactive; . = not tested or not shown.

SMILES	TAG inh	aDG glyco up	NadD block	MPTP inh	MPTP counter	others
O=C(CCNC(=O)c1ccccc1Cl)NN=Cc1ccccc1[N+](=O)[O-]	-	-	-	-	.
O=C(Nc1ccc(Cl)c(Cl)c1)Nc1ccc(Br)cc1F	.	-	-	99.8	73.9
CCOC(=O)N1CCC(N(C(=O)Nc2ccc(Cl)c(Cl)c2)C(C)CC)CC1 (configuration not stated)	.	-	-	80	95
CN(NC(=O)C(=O)NCc1ccco1)C(=O)Nc1ccc(Cl)cc1	.	-	-	85	109
CCCN1CCN(C(=O)c2cc(COc3ccc4ncccc4c3)on2)CC1	-	-	-	86	56
CSc1ccc(OCC(=O)Nc2ccc(N3CCOCC3)c(Cl)c2)cc1	-	-	-	-	.
Cn1nc(C(=O)Nc2ccc(Cl)cc2)cc1C(=O)Nc1ccc(Cl)cc1	.	-	-	-	.
CC(C)(C=O)C1=CC(=O)c2ccccc2C1=O	.	-	-	100	-
Cc1cc(Cl)ccc1OCC(=O)Nc1ccncc1	-	-	-	80	79
Cc1cc(O)c(-c2ccno2)cc1Cl	-	-	-	82	88
COCCC1CCCCN1C(=O)c1cc(COc2ccc(-n3cncn3)cc2)on1 (configuration not stated)	-	-	-	92	100
C[C@@H]1CN([C@H](C)CO)C(=O)CCCn2nncc2CO[C@@H]1CN(C)S(=O)(=O)c1ccc(-n2cccn2)cc1	-	-	-	-	.
COc1cccc(Cn2c(-c3nonc3N)nc3ccccc32)c1	-	-	-	-	.
COc1ccccc1C(=O)NCC(c1cccs1)N1CCc2ccccc21 (configuration not stated)	-	-	-	-	.
CN(C)CCCN(C(=O)COc1ccc(Cl)cc1)c1nc2ccc(F)cc2s1	-	-	-	-	.
C#CCOCCOCCOCCNc1nc(N2CCN(C(=O)[C@H](CCCN=C(N)N)n3cc(C(N)[C@@H](C)CC)nn3)CC2)nc(N2CCN(C(=O)[C@H](CCCCN)n3cc([C@@H](N)[C@H](C)CC)nn3)CC2)n1 (some centres not stated)	.	-	-	101	-	MPTP abs DR=1.5;MPTP counter DR=-
CCOC(=O)C1CCCN(CCC(=O)Nc2cc(OC)ccc2OC)C1 (configuration not stated)	.	-	-	-	.
S=C(NCCc1ccc(Cl)cc1)NC1CCCC1	.	-	-	52.9	77.8
c1coc(Cn2c(-c3ccco3)nc3ccccc32)c1	-	-	-	51.1	-
CC(=O)c1sc(Nc2nc3ccc(F)cc3s2)nc1C	-	-	-	70.9	63.1
CCN1CCN(c2cc(SC(C)C)nc(-c3ccc(OC)cc3)n2)CC1	-	-	-	78	-	MPTP abs DR=10;MPTP counter DR=62
COc1ccc(Cn2c(=O)oc3ccc(C)cc32)cc1OC	.	-	-	72	35
N#CC(c1ccc(Cl)cc1)c1ccc2c(C(F)(F)F)cc(C(F)(F)F)nc2n1 (configuration not stated)	-	-	-	87	108
COC(=O)C1CCN(S(=O)(=O)c2c[nH]c(=O)[nH]c2=O)CC1	-	-	-	-	.
Clc1ccc(Nc2ncnc3ccc(Br)cc23)cc1	.	-	-	86.6	87.4
SMILES	TAG inh	aDG glyco up	NadD block	MPTP inh	MPTP counter	others
CCc1cc(Cn2nc(-c3ccccc3)cc2C(=O)NCc2ccccc2OC)on1	-	-	-	-	.
Cc1ccc(NC(=S)N(CCCN2CCCC2)Cc2cccn2Cc2ccc(Cl)cc2)cc1C	-	-	-	-	.
Cc1ccc(CNc2nc(C)nc3sc4c(c23)CCC4)cc1	.	-	-	62	81
COc1ccc(CCNC2=C(Cl)C(=O)N(CCc3ccccc3)C2=O)cc1OC	-	-	-	-	.
Cc1oc(-c2ccc(Cl)cc2)nc1CS(=O)CC(=O)NCCCN1CCN(Cc2ccccc2)CC1 (configuration not stated)	.	-	-	63.0	53.4
CC(=O)Nc1ccccc1OCC(=O)c1cc(C)n(Cc2cccs2)c1C	-	-	-	99.9	93.5
COc1ccc(NS(=O)(=O)c2ccc3c(c2)Cc2ccccc2-3)cn1	.	-	-	83.5	87.2
COc1cn(-c2ccccc2)nc1C(=O)Nc1ccc(C)cc1	.	-	-	-	.
COc1cc(OC)cc(C(=O)N2CCN(C(=O)c3cccnc3)CC2)c1	-	-	-	-	.
C#CCN(C[C@H]1[C@H](OC(=O)NCc2ccccc2F)[C@H](OC(=O)NCc2ccccc2F)C[C@@H](C(=O)OC)[C@H]1C(=O)OC)S(=O)(=O)c1ccc(C)cc1	-	-	-	-	.
O=C(NNc1ccccc1[N+](=O)[O-])Nc1ccc(Cl)c(Cl)c1	.	-	-	101.7	84.2
COc1cc(C2/C(=C(\O)c3ccc4c(c3)OCCO4)C(=O)C(=O)N2Cc2ccco2)cc(OC)c1OC (configuration not stated)	-	-	-	-	.
CCc1nnc(NC(=O)Nc2ccc(Cl)cc2)s1	-	-	-	-	.
O=C(COc1c(F)c(F)c(C(F)(F)F)c(F)c1F)Nc1ccc(N2CCOCC2)c(Cl)c1	-	-	-	90	78
O=C(Nc1ccc(Br)cc1)Nc1ccccc1F	.	-	-	80	90
CCCCCCCCSc1nnc(CSc2nc3nc(C)cc(C)n3n2)o1	.	-	-	87	-	MPTP abs DR=-;MPTP counter DR=50
CC(=O)N1c2c(cc(Br)cc2S(=O)(=O)N2CCN(c3ccccc3F)CC2)CC1C (configuration not stated)	.	-	-	-	.
CCN(CC)CCCN(C(=O)c1ccccc1C)c1nc(-c2ccc(OC)cc2)cs1	-	-	-	-	.
CCOc1ccc(S(=O)(=O)Nc2cnc3ccccc3c2)cc1	.	-	-	87.2	89.9
COc1cccc(/C=N/Nc2snc(SC)c2C#N)c1O	.	-	-	99.4	86.5
O=S(=O)(c1ccccc1)N1CCC(O)(CSc2ccc(Cl)cc2)CC1	-	-	-	98	84
O=c1cc(CSc2nnnn2-c2ccccc2)nc(Nc2ccc(F)cc2)[nH]1	.	-	-	56.1	83.9
CCCCOCCCNS(=O)(=O)c1ccccc1	.	-	-	-	.
Cc1ccc(OCCC(=O)OCC(=O)Nc2ccccc2)cc1	-	-	-	-	.
CCc1ccc(NC(=O)c2ccc(F)c(S(=O)(=O)N(CC)c3ccccc3)c2)cc1	-	-	-	62.1	76.1
CCCCCCCCCCCC(=O)c1c(O)cccc1O	.	-	-	65.6	56.2
COc1ccccc1OCC(=O)Nc1ccncc1	-	-	-	-	.
Cc1ccccc1-c1cc2nc(Nc3ccc(F)cc3)n(C)c(=O)c2s1	-	-	-	-	.
O=S(=O)(c1ccc(Cl)cc1)N1CCN(C(=S)Nc2ccc(F)c(Cl)c2)CC1	.	-	-	85	88
COc1cc(Br)cc(/C=N/NC(=O)Cc2ccccc2)c1O	-	-	-	-	.
